In publication PMC5540273 (PLoS ONE, 2017):
Where two headings read alike, the source gives them in different places.

Tests used:
[1] = test system: TAOK2; conditions: concentration: 1 μM, replicates: in singlicate; n = 1
[2] = test system: TAOK3; conditions: concentration: 1 μM, replicates: in singlicate; n = 1
[3] = test system: TBK1; conditions: concentration: 1 μM, replicates: in singlicate; n = 1
[4] = test system: TEC; conditions: concentration: 1 μM, replicates: in singlicate; n = 1
[5] = test system: TESK1; conditions: concentration: 1 μM, replicates: in singlicate; n = 1
[6] = test system: TGFBR1; conditions: n = 1
[7] = test system: TGFBR2; conditions: concentration: 1 μM, replicates: in singlicate; n = 1
[8] = test system: TIE1; conditions: concentration: 1 μM, replicates: in singlicate; n = 1
[9] = test system: T1, TIE2; conditions: concentration: 1 μM, replicates: in singlicate; n = 1
T1 construct: gene TEK

[10] = test system: TLK1; conditions: concentration: 1 μM, replicates: in singlicate; n = 1
[11] = test system: TLK2; conditions: concentration: 1 μM, replicates: in singlicate; n = 1
[12] = test system: TNIK; conditions: concentration: 1 μM, replicates: in singlicate; n = 1
[13] = test system: TNK1; conditions: concentration: 1 μM, replicates: in singlicate; n = 1
[14] = test system: TNK2; conditions: concentration: 1 μM, replicates: in singlicate; n = 1
[15] = test system: TNNI3K; conditions: concentration: 1 μM, replicates: in singlicate; n = 1
[16] = test system: T2, TRKA; conditions: concentration: 1 μM, replicates: in singlicate; n = 1
T2 construct: gene NTRK1

[17] = test system: TRKB; conditions: concentration: 1 μM, replicates: in singlicate; n = 1
[18] = test system: T3, TRKC; conditions: concentration: 1 μM, replicates: in singlicate; n = 1
T3 construct: gene NTRK3

[19] = test system: TRPM6; conditions: concentration: 1 μM, replicates: in singlicate; n = 1
[20] = test system: TSSK1B; conditions: concentration: 1 μM, replicates: in singlicate; n = 1
[21] = concentration: 1 μM, replicates: in singlicate
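Further: KINOMEscan kinase panel screen.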

Cc1c2ccc(N(C)c3ccnc(Nc4cccc(S(N)(=O)=O)c4)n3)cc2nn1Cc1ccccc1.Cl.Cl [GW787226]
%Inh [1]: 72% | %Inh [2]: 0% | %Inh [3]: 35% | %Inh [4]: 11% | %Inh [5]: 15% | %Inh [6, 21]: 0% | %Inh [7]: 63% | %Inh [8]: 92.2% | %Inh [9]: 77% | %Inh [10]: 0% | %Inh [11]: 12% | %Inh [12]: 88% | %Inh [13]: 62% | %Inh [14]: 0% | %Inh [15]: 3% | %Inh [16]: 0% | %Inh [17]: 0% | %Inh [18]: 0% | %Inh [19]: 41% | %Inh [20]: 1%

Cc1nnc(-c2ccc(C)c(-c3ccc(C(=O)Nc4ccc(NS(C)(=O)=O)cc4)cc3)c2)o1 [GW702865]
%Inh [1]: 0% | %Inh [2]: 0% | %Inh [3]: 10% | %Inh [4]: 0% | %Inh [5]: 11% | %Inh [6, 21]: 0% | %Inh [7]: 0% | %Inh [8]: 0% | %Inh [9]: 0% | %Inh [10]: 0% | %Inh [11]: 4% | %Inh [12]: 0% | %Inh [13]: 0% | %Inh [14]: 3% | %Inh [15]: 0% | %Inh [16]: 23% | %Inh [17]: 0% | %Inh [18]: 26% | %Inh [19]: 7% | %Inh [20]: 15%

COc1cc2ncn(-c3cc(OCc4sccc4Cl)c(C(N)=O)s3)c2cc1OC [GSK448459]
%Inh [1]: 0% | %Inh [2]: 0% | %Inh [3]: 15% | %Inh [4]: 5% | %Inh [5]: 0% | %Inh [6, 21]: 11% | %Inh [7]: 0% | %Inh [8]: 36% | %Inh [9]: 0% | %Inh [10]: 0% | %Inh [11]: 0% | %Inh [12]: 74% | %Inh [13]: 0% | %Inh [14]: 24% | %Inh [15]: 0% | %Inh [16]: 47% | %Inh [17]: 25% | %Inh [18]: 14% | %Inh [19]: 0% | %Inh [20]: 1%

O=c1cc(N2CCOCC2)nc2n(Cc3cccc4ccccc34)ccn12 [GSK2333389]
%Inh [1]: 0% | %Inh [2]: 0% | %Inh [3]: 0% | %Inh [4]: 0% | %Inh [5]: 0% | %Inh [6, 21]: 17% | %Inh [7]: 1% | %Inh [8]: 11% | %Inh [9]: 0% | %Inh [10]: 0% | %Inh [11]: 0% | %Inh [12]: 0% | %Inh [13]: 0% | %Inh [14]: 6% | %Inh [15]: 0% | %Inh [16]: 0% | %Inh [17]: 0% | %Inh [18]: 19% | %Inh [19]: 2% | %Inh [20]: 13%

c1ccc(-c2cc(-c3c[nH]nc3-c3ccccn3)ccn2)cc1 [GW576604]
%Inh [1]: 0% | %Inh [2]: 0% | %Inh [3]: 5% | %Inh [4]: 0% | %Inh [5]: 9% | %Inh ([6]; 1 µM): 75% | %Inh [7]: 62% | %Inh [8]: 0% | %Inh [9]: 0% | %Inh [10]: 1% | %Inh [11]: 0% | %Inh [12]: 72% | %Inh [13]: 0% | %Inh [14]: 1% | %Inh [15]: 89% | %Inh [16]: 54% | %Inh [17]: 25% | %Inh [18]: 0% | %Inh [19]: 11% | %Inh [20]: 3%

O=C(NOCC1CC1)c1ccc(F)c(F)c1Nc1ccc(I)cc1Cl
%Inh [1]: 0% | %Inh [2]: 0% | %Inh [3]: 0% | %Inh [4]: 0% | %Inh [5]: 4% | %Inh [6, 21]: 0% | %Inh [7]: 0% | %Inh [8]: 0% | %Inh [9]: 0% | %Inh [10]: 3% | %Inh [11]: 0% | %Inh [12]: 2% | %Inh [13]: 26% | %Inh [14]: 0% | %Inh [15]: 0% | %Inh [16]: 0% | %Inh [17]: 0% | %Inh [18]: 0% | %Inh [19]: 0% | %Inh [20]: 0%

COCCNC(=O)c1ccc(-c2cc(C(=O)NC3CC3)cc(F)c2C)cc1 [GW868318]
%Inh [1]: 16% | %Inh [2]: 32% | %Inh [3]: 34% | %Inh [4]: 11% | %Inh [5]: 26% | %Inh [6, 21]: 0% | %Inh [7]: 6% | %Inh [8]: 17% | %Inh [9]: 17% | %Inh [10]: 14% | %Inh [11]: 0% | %Inh [12]: 0% | %Inh [13]: 40% | %Inh [14]: 16% | %Inh [15]: 11% | %Inh [16]: 27% | %Inh [17]: 43% | %Inh [18]: 30% | %Inh [19]: 20% | %Inh [20]: 0%

CCn1cnc2c(N)ncnc21 [GW345098]
%Inh [1]: 4% | %Inh [2]: 0% | %Inh [3]: 39% | %Inh [4]: 11% | %Inh [5]: 4% | %Inh [6, 21]: 0% | %Inh [7]: 12% | %Inh [8]: 6% | %Inh [9]: 2% | %Inh [10]: 22% | %Inh [11]: 0% | %Inh [12]: 17% | %Inh [13]: 7% | %Inh [14]: 10% | %Inh [15]: 4% | %Inh [16]: 24% | %Inh [17]: 0% | %Inh [18]: 7% | %Inh [19]: 81% | %Inh [20]: 20%

O=C1Cc2cc(Nc3nc(NCc4cccc(S(=O)(=O)C(F)(F)F)c4)ncc3C(F)(F)F)ccc2N1
%Inh [1]: 0% | %Inh [2]: 0% | %Inh [3]: 0% | %Inh [4]: 0% | %Inh [5]: 0% | %Inh [6, 21]: 0% | %Inh [7]: 2% | %Inh [8]: 0% | %Inh [9]: 0% | %Inh [10]: 0% | %Inh [11]: 3% | %Inh [12]: 0% | %Inh [13]: 0% | %Inh [14]: 10% | %Inh [15]: 0% | %Inh [16]: 17% | %Inh [17]: 0% | %Inh [18]: 10% | %Inh [19]: 0% | %Inh [20]: 19%

CC(C)Oc1ccc2c(-c3ccnc(Nc4ccc(N5CCN(C)CC5)cc4)n3)cnn2n1 [GW696155]
%Inh [1]: 79% | %Inh [2]: 70% | %Inh [3]: 97.9% | %Inh [4]: 0% | %Inh [5]: 12% | %Inh [6, 21]: 29% | %Inh [7]: 35% | %Inh [8]: 80% | %Inh [9]: 0% | %Inh [10]: 95.3% | %Inh [11]: 95.1% | %Inh [12]: 32% | %Inh [13]: 60% | %Inh [14]: 46% | %Inh [15]: 9% | %Inh [16]: 54% | %Inh [17]: 39% | %Inh [18]: 42% | %Inh [19]: 43% | %Inh [20]: 79%
